Molecular target: Hexose transporter 1 (Plasmodium falciparum) (UniProt O97467)
Test: ST_JUDE_LEISH: Cytotoxicity at 2uM final concentration against transgenic Leishmania Mexicana promastigotes LmPfHT that are glucose transport deficient and complemented with the Plasmodium falciparum hexose transporter. Activity is measured by DNA content using SYBR green in vitro
Format: functional

Row | SMILES | inhibition
1 | CC(=O)Nc1ccc(S(=O)(=O)Nc2ccc(Nc3nc(C)cc(N(C)C)n3)cc2)cc1 | 0.57%
2 | OC(CNC1CCCCC1)Cn1c2ccccc2c2ccccc21 (stereo not given) | 7.72%
3 | COc1ccc(-c2csc(NC(=O)CCC(=O)O)n2)cc1OC | 1.36%
4 | CCOC(=O)/C(=N\OC(C)(C)C(=O)NCc1ccc(O)c(O)c1)c1csc(NC(c2ccccc2)(c2ccccc2)c2ccccc2)n1 | -1.09%
5 | CCc1ccc(Cc2cnc3nc(N)nc(N)c3c2C)cc1 | 13.2%
6 | CC(C)Nc1nc(NCCc2c[nH]cn2)nc(NCc2ccc(Cl)c(Cl)c2)n1 | 0.13%
7 | COc1cccc(Cc2c(C)nc3nc(N)nc(N)c3c2C)c1 | 1.04%
8 | O=C(/C=C/c1ccccc1Cl)Nc1ccc(Br)c(OCCN2CCC(O)(c3ccccc3)CC2)c1 | 0.95%
9 | CC(=O)Nc1ccc(OCCN(Cc2ccccc2C(F)(F)F)c2ccc(C#N)c(C(F)(F)F)c2)cc1 | 16%
10 | COCCN(CCOC)c1ncc(-c2ccsc2)c(-c2nc(C)c(C)s2)n1 | 0.1%
11 | O=C(/C=C/c1ccc(Cl)c(Cl)c1)NCCCCCN1CCCN(C(=O)Nc2ccc(F)c(Cl)c2)CC1 | 1.72%
12 | O=C(NCCCCN1CCC(c2cccc3ccccc23)CC1)c1ccc(-c2ccc(C(F)(F)F)cn2)cc1 | 3.84%
13 | CC(C)c1ncc(-c2ccncc2)c(C2CCC(CNC(=O)c3cccnc3)CC2)n1 (stereo not given) | 1.25%
14 | CCCCCCCN1CCC(CC(=O)Nc2ccnc3ccc(OC)cc23)C(CC)C1 (stereo not given) | -1.03%
15 | O=C(NCCOc1ccccc1)[C@H](Cc1ccccc1)Nc1ccnc(NCC2CCCCC2)n1 | 1.21%
16 | Cc1cnc(C(=O)Nc2cccc(-c3cccc(-c4nc5cc(F)ccc5[nH]4)c3)c2)cn1 | 5.55%
17 | Oc1ccc(CN2CCC(NCc3cccc4ccccc34)CC2)cc1 | 11.6%
18 | CC1c2cccc(O)c2CCN1CCc1ccc(Cl)c(Cl)c1 (stereo not given) | 7.34%
19 | CC(=O)Nc1cccc(-c2cnc(N)c3cc(-c4ccc5c(c4)OCO5)ccc23)c1 | 7.74%
20 | O=C(Nc1ccc2c(c1)CCN(C1CCC1)CC2)c1ccc(-c2cn3ccccc3n2)cc1 | 1.01%

Row | SMILES | inhibition
21 | Cc1c[nH]c2cc(/C=C/C(=O)NC3CCC(CCN4CCc5ccc(C#N)cc5CC4)CC3)ccc12 (stereo not given) | 1.75%
22 | CN1CCCC(CN2CCN(Cc3cccc(-c4ccc(-c5nc6cc(C(F)(F)F)ccc6[nH]5)cc4)c3)CC2)C1 (stereo not given) | 0.64%
23 | COc1cccc(C2(c3cccc(OC)c3)N=C(N)N(CCCc3ccccc3)C2=O)c1 | -0.23%
24 | O=C(NCCc1ccc(Cl)c(Cl)c1)[C@@H]1CCCN1C(=O)c1ccc(O)c(-c2cccc(C(F)(F)F)c2)c1 | -0.04%
25 | CN(C)CCCOc1cccc(CCNCc2cccc(Oc3ccc(Cl)cc3)c2)c1 | 2.34%
26 | Cc1cc(C)c2c(c1)C(=NO)CCN2 | 1.76%
27 | O=C(Nc1ccc(CN2CCCCC2)cc1)c1ccc(COc2ccc([N+](=O)[O-])cc2)o1 | 3.4%
28 | COc1cc2c(OC)cccc2cc1CNCCCCCCNCc1cc2cccc(OC)c2cc1OC | 6.08%
29 | CN(C(=O)c1ccccc1)C1c2cc(C#N)ccc2OC(C)(C)C1O (stereo not given) | 0.76%
30 | O=C(NC1CC1)c1ccc(N2CCC(Cc3ccccc3)CC2)c([N+](=O)[O-])c1 | 0.86%
31 | Oc1cc(NC[C@@H]2CCC[C@@H]2NCc2ccc(Cl)c(Cl)c2)nc2ccccc12 | 8.79%
32 | O=C(O)C1CC(=O)N(c2ccc(Cl)cc2)C1 (stereo not given) | -0.45%
33 | NC(=O)c1cccc(CN2Cc3ccccc3OC3(CCN(Cc4c[nH]c5cnccc45)CC3)C2)c1 | 1.28%
34 | O=C(NCCN1CCCC1)c1cccc(Nc2nccc(Nc3ccc(Oc4ccccc4)cc3)n2)c1 | 3.85%
35 | O=C(Nc1ccccc1Cl)N(Cc1cc(Cl)cc(Cl)c1)CC(O)COc1ccc(Cl)c(F)c1 (stereo not given) | 2.72%
36 | CCN1CCc2nc3ccccc3c(C(=O)Nc3ccc(C#N)cc3)c2C1 | 3.74%
37 | CC1(C)N=C(N)N=C(N)N1c1cc(Cl)c(Cl)cc1Cl | -2.74%
38 | CN1CC[C@@H](Oc2cc(Nc3nc(-c4ccc(C#N)cc4)cs3)ccc2Cl)C1 | 5.47%
39 | Cc1cccc2nc(-c3ccc(-c4cccc(CN5CCN(CCN6CCOCC6)CC5)c4)s3)[nH]c12 | -1.04%
40 | Cc1nc(N)nc(N)c1CCCOc1ccccc1Cl | 27.9%

— ChEMBL document CHEMBL3433997, “St. Jude Leishmania screening dataset” (2016)
